Test results from PubChem BioAssay AID1159580 (chemical genetic matrix, 2015).
The campaign covered roughly 5,500 compounds. About 2,000 (36%) were called active. About 18% were inconclusive and are not listed. The list shows a part of the results. Unmarked numbers belong to inactive results. No stated cut-off is given here; in the data, active means normalized growth mostly below about 0.91 (no sharp cut-off); inconclusive means no clear call, values can overlap the other calls; inactive means mostly above about 0.92.

Assay: chemical genetic growth profiling, strain panel (AID 1159580);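 further: tested at 20 µM; growth read once vehicle control cultures reached saturation at 30 °C; 1 = growth at the plate median or of vehicle wells; lower values mean less growth of the strain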
Conditions: growth OD

C#C[C@]1(O)CCC2C3CCc4cc(O)ccc4C3CC[C@@]21C (stereo partly drawn)
normalized growth (S. cerevisiae deletion strains, locus YJR043C, strain POL32, active compounds read low): 0.927 | normalized growth (S. cerevisiae deletion strains, locus YJR066W, strain TOR1, active compounds read low): 0.81 (active) | normalized growth (S. cerevisiae deletion strains, locus YKL009W, strain mrt4, active compounds read low): 0.827 (active) | normalized growth (S. cerevisiae deletion strains, locus YKL068W, active compounds read low): 1.03 | normalized growth (S. cerevisiae deletion strains, locus YKL085W, strain MDH1 (second series), active compounds read low): 1.01 | normalized growth (S. cerevisiae deletion strains, locus YKL085W, strain MDH1, active compounds read low): 1.01 | normalized growth (S. cerevisiae deletion strains, locus YKL160W, strain elf1, active compounds read low): 0.996 | normalized growth (S. cerevisiae deletion strains, locus YKR001C, strain vps1, active compounds read low): 0.959 | normalized growth (S. cerevisiae deletion strains, locus YKR026C, strain gcn3, active compounds read low): 1.05 | normalized growth (S. cerevisiae deletion strains, locus YKR091W, strain srl3, active compounds read low): 1.02 | normalized growth (S. cerevisiae deletion strains, locus YLL001W, strain dnm1, active compounds read low): 1.05 | normalized growth (S. cerevisiae deletion strains, locus YLL026W, active compounds read low): 1.01 | normalized growth (S. cerevisiae deletion strains, locus YLL041C, strain sdh2, active compounds read low): 1.03 | normalized growth (S. cerevisiae deletion strains, locus YLR027C, strain aat2, active compounds read low): 0.938 | normalized growth (S. cerevisiae deletion strains, locus YLR039C, strain RIC1, active compounds read low): 0.766 | normalized growth (S. cerevisiae deletion strains, locus YLR058C, strain SHM2, active compounds read low): 0.995 | normalized growth (S. cerevisiae deletion strains, locus YLR102C, strain apc9, active compounds read low): 1.03 | normalized growth (S. cerevisiae deletion strains, locus YLR113W, strain HOG1, active compounds read low): 1.05 | normalized growth (S. cerevisiae deletion strains, locus YLR221C, strain rsa3, active compounds read low): 0.965 | normalized growth (S. cerevisiae deletion strains, locus YLR258W, strain gsy2, active compounds read low): 0.982 | normalized growth (S. cerevisiae deletion strains, locus YLR262C, strain YPT6 (second series), active compounds read low): 0.735 (active) | normalized growth (S. cerevisiae deletion strains, locus YLR262C, strain YPT6, active compounds read low): 0.683 | normalized growth (S. cerevisiae deletion strains, locus YLR268W, strain sec22, active compounds read low): 0.91 | normalized growth (S. cerevisiae deletion strains, locus YLR320W, strain mms22, active compounds read low): 0.898 | normalized growth (S. cerevisiae deletion strains, locus YLR330W, strain CHS5, active compounds read low): 1.01 | normalized growth (S. cerevisiae deletion strains, locus YLR342W, strain FKS1 (second series), active compounds read low): 0.724 (active) | normalized growth (S. cerevisiae deletion strains, locus YLR342W, strain FKS1, active compounds read low): 0.983 | normalized growth (S. cerevisiae deletion strains, locus YLR357W, strain rsc2, active compounds read low): 1.1 | normalized growth (S. cerevisiae deletion strains, locus YLR370C, strain arc18, active compounds read low): 1.03 | normalized growth (S. cerevisiae deletion strains, locus YLR371W, strain rom2, active compounds read low): 1.03 | normalized growth (S. cerevisiae deletion strains, locus YLR384C, strain iki3, active compounds read low): 1.04 | normalized growth (S. cerevisiae deletion strains, locus YLR418C, strain cdc73, active compounds read low): 0.791 (active) | normalized growth (S. cerevisiae deletion strains, locus YML016C, strain PPZ1, active compounds read low): 1.03 | normalized growth (S. cerevisiae deletion strains, locus YML032C, strain rad52, active compounds read low): 0.913 | normalized growth (S. cerevisiae deletion strains, locus YML120C, strain ndi1, active compounds read low): 0.985 | normalized growth (S. cerevisiae deletion strains, locus YML124C, strain tub3, active compounds read low): 1.03 | normalized growth (S. cerevisiae deletion strains, locus YMR058W, strain fet3, active compounds read low): 0.947 | normalized growth (S. cerevisiae deletion strains, locus YMR078C, strain ctf18, active compounds read low): 1.02 | normalized growth (S. cerevisiae deletion strains, locus YMR125W, strain sto1, active compounds read low): 1.13 [resistant] (active) | normalized growth (S. cerevisiae deletion strains, locus YMR129W, active compounds read low): 1.02 | normalized growth (S. cerevisiae deletion strains, locus YMR205C, strain PFK2, active compounds read low): 0.995 | normalized growth (S. cerevisiae deletion strains, locus YMR223W, strain ubp8, active compounds read low): 0.948 | normalized growth (S. cerevisiae deletion strains, locus YMR231W, strain pep5, active compounds read low): 1.02 | normalized growth (S. cerevisiae deletion strains, locus YMR307W, strain GAS1, active compounds read low): 0.681 | normalized growth (S. cerevisiae deletion strains, locus YNL067W, strain RPL9B, active compounds read low): 0.9 | normalized growth (S. cerevisiae deletion strains, locus YNL071W, strain lat1, active compounds read low): 0.97 | normalized growth (S. cerevisiae deletion strains, locus YNL183C, strain NPR1, active compounds read low): 0.91 | normalized growth (S. cerevisiae deletion strains, locus YNL209W, strain ssb2, active compounds read low): 1.02 | normalized growth (S. cerevisiae deletion strains, locus YNL233W, strain BNI4, active compounds read low): 0.928 | normalized growth (S. cerevisiae deletion strains, locus YNL248C, strain rpa49, active compounds read low): 0.955 | normalized growth (S. cerevisiae deletion strains, locus YNL250W, strain rad50, active compounds read low): 0.989 | normalized growth (S. cerevisiae deletion strains, locus YNL271C, strain bni1, active compounds read low): 0.968 | normalized growth (S. cerevisiae deletion strains, locus YNL298W, strain CLA4, active compounds read low): 0.909 | normalized growth (S. cerevisiae deletion strains, locus YNL307C, strain MCK1, active compounds read low): 0.813 (active) | normalized growth (S. cerevisiae deletion strains, locus YNL322C, strain KRE1 (second series), active compounds read low): 1.03 | normalized growth (S. cerevisiae deletion strains, locus YNL322C, strain KRE1, active compounds read low): 1.01 | normalized growth (S. cerevisiae deletion strains, locus YNR049C, strain mso1, active compounds read low): 1.04 | normalized growth (S. cerevisiae deletion strains, locus YNR052C, strain pop2, active compounds read low): 0.965 | normalized growth (S. cerevisiae deletion strains, locus YOL006C, strain TOP1, active compounds read low): 0.726 | normalized growth (S. cerevisiae deletion strains, locus YOL012C, strain htz1): 2.07 | normalized growth (S. cerevisiae deletion strains, locus YOL147C, strain pex11, active compounds read low): 1.02 | normalized growth (S. cerevisiae deletion strains, locus YOR001W, strain rrp6, active compounds read low): 0.939 | normalized growth (S. cerevisiae deletion strains, locus YOR061W, strain CKA2, active compounds read low): 1.01 | normalized growth (S. cerevisiae deletion strains, locus YOR069W, strain VPS5, active compounds read low): 1.02 | normalized growth (S. cerevisiae deletion strains, locus YOR070C, strain gyp1, active compounds read low): 0.987 | normalized growth (S. cerevisiae deletion strains, locus YOR080W, strain dia2, active compounds read low): 1.01 | normalized growth (S. cerevisiae deletion strains, locus YOR083W, strain WHI5, active compounds read low): 0.974 | normalized growth (S. cerevisiae deletion strains, locus YOR106W, strain vam3, active compounds read low): 0.938 | normalized growth (S. cerevisiae deletion strains, locus YOR136W, strain idh2, active compounds read low): 1.01 | normalized growth (S. cerevisiae deletion strains, locus YOR144C, strain elg1, active compounds read low): 0.998 | normalized growth (S. cerevisiae deletion strains, locus YOR184W, strain ser1, active compounds read low): 0.624 (active) | normalized growth (S. cerevisiae deletion strains, locus YOR231W, strain MKK1, active compounds read low): 0.95 | normalized growth (S. cerevisiae deletion strains, locus YOR265W, strain rbl2, active compounds read low): 1.03 | normalized growth (S. cerevisiae deletion strains, locus YOR270C, strain vph1, active compounds read low): 0.905 | normalized growth (S. cerevisiae deletion strains, locus YOR290C, strain snf2, active compounds read low): 0.908 | normalized growth (S. cerevisiae deletion strains, locus YOR316C, strain cot1, active compounds read low): 1.04 | normalized growth (S. cerevisiae deletion strains, locus YPL051W, strain arl3, active compounds read low): 0.91 (active) | normalized growth (S. cerevisiae deletion strains, locus YPL078C, strain atp4, active compounds read low): 0.915 | normalized growth (S. cerevisiae deletion strains, locus YPL106C, strain sse1, active compounds read low): 1.14 | normalized growth (S. cerevisiae deletion strains, locus YPL240C, strain hsp82, active compounds read low): 1.02 | normalized growth (S. cerevisiae deletion strains, locus YPL241C, strain CIN2, active compounds read low): 1.03 | normalized growth (S. cerevisiae deletion strains, locus YPL256C, strain CLN2, active compounds read low): 1.03 | normalized growth (S. cerevisiae deletion strains, locus YPR119W, strain clb2, active compounds read low): 1.04 | normalized growth (S. cerevisiae deletion strains, locus YPR141C, strain kar3, active compounds read low): 1.04 | normalized growth (S. cerevisiae deletion strains, locus YPR163C, strain tif3, active compounds read low): 0.934 | normalized growth (S. cerevisiae deletion strains, locus YPR167C, strain met16, active compounds read low): 1.01 | normalized growth (S. cerevisiae deletion strains, strain wtn01, active compounds read low): 0.906 | normalized growth (S. cerevisiae strains, strain wild type, active compounds read low): 0.999
